Data on 35 compounds can be found in PubChem BioAssay.

Calls of active or inactive are those of the source.

Chain of Luciferin 4-monooxygenase (Photinus pyralis) (P08659 whole entry, looked up): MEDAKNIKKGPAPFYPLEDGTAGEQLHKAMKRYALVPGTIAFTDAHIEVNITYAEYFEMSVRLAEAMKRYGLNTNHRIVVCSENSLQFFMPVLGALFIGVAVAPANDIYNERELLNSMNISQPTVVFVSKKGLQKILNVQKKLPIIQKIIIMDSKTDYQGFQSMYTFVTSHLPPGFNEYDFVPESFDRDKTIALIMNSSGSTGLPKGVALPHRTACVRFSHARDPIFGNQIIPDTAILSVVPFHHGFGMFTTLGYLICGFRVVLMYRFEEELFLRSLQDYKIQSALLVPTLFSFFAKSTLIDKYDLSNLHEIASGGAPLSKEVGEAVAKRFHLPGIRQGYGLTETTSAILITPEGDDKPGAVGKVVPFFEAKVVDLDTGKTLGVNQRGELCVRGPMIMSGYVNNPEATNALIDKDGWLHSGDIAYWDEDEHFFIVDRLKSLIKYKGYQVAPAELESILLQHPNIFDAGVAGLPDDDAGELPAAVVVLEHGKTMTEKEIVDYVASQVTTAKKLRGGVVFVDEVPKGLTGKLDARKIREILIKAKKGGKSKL

One test deals with wheat germ agglutinin (Triticum aestivum), Alexa647-labelled. Put plainly: Alexa647-WGA lectin binding to printed small molecules – biochemical, small-molecule microarray, 635/667 nm fluorescence, artefact control for SMM control-protein annotation, profiling panel (AID 1140).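 Also: score merges 667 nm feature emission with signal to noise over triplicate slides.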 The note with it: WGA-A647 binding, 635 nm fluorescence, higher = more signal.
Compound `CCOC(=O)C[C@H]1[C@H](OC(=O)Cc2ccc3c(c2)OCO3)[C@@H](NC(=O)c2ccccc2)c2cc(OCCCO)ccc2N1C(=O)c1ccc2ccccc2n1` gave a composite z-score of 0.473.

`Cc1ccc(S[C@]2(C(=O)NCc3ccccc3)CC(=O)N(C3Cc4ccccc4C3)[C@@H]2c2ccc(CO)cc2I)cc1` displayed a composite z-score of 0.146.

As to `CC(C)C(CO)N1C(=O)[C@@H]2[C@H]3C(=O)OCC=C[C@H]3OC23C=CCN(CCN2CCOCC2)C(=O)[C@@H]13` (some centres undefined), the composite z-score is -0.467.

Take `C=CCOC(=O)[C@@H]1[C@H]2C(=O)O[C@H](c3ccccc3)[C@H](c3ccccc3)N2[C@H](c2ccc(OCCOC(=O)[C@H]3C[C@H]4C(=O)N[C@@H](Cc5ccccc5)C(=O)N4[C@H]3c3cccc(OCCO)c3)cc2)[C@@]12C(=O)Nc1ccc(I)cc12`: the composite z-score turned out to be 0.548.

As to `CCOC(=O)C[C@H]1[C@H](OC(=O)c2ccccc2-c2ccccc2)[C@@H](NC(=O)c2ccccc2)c2cc(OCCCO)ccc2N1C(=O)Cc1ccc(OC)cc1`, the composite z-score was 0.564.

As to `NCCCCCCNC(=O)[C@H]1C[C@H]2C(=O)N3CCC[C@H]3C(=O)N2[C@H]1c1ccc(O)cc1`, the composite z-score turned out to be 0.752.

Consider `COC(=O)[C@@]1(Cc2ccc(F)cc2)[C@H]2c3cc(C(=O)N4CCCC4)n(Cc4ccccc4)c3C[C@H]2CN1C(=O)c1ccccc1`, for which the composite z-score was determined as 0.768.

Take `COC(=O)[C@@]1(Cc2ccccc2)[C@H]2c3cc(C(=O)N(C)C)n(Cc4ccccn4)c3C[C@H]2CN1C(=O)c1ccccc1`: the composite z-score was determined as 0.88.

`O=C1c2ccccc2[C@](Cc2ccccc2I)(C(=O)NCC(F)(F)F)[C@H](c2ccc(CO)cc2)N1Cc1ccccc1`: the composite z-score turned out to be 0.469.

The compound `O=C1NC(=O)C2C1C=CC(C(O)c1ccc3c(c1)OCO3)N2Nc1ccc(Cl)cc1Cl` (centres undefined) came in with a composite z-score of 0.698.

The compound `COCCOC(=O)N1C(=O)[C@@]2(c3cc(C#CCCO)ccc31)[C@H](c1ccc(OCCO)cc1)N1[C@H](c3ccccc3)[C@H](c3ccccc3)OC(=O)[C@H]1[C@@H]2C(=O)N1CCc2cc(OC)c(OC)cc2C1` displayed a composite z-score of 0.0877.

`CC(C)c1ccc(NN2C(C(O)c3cccs3)C=CC3C(=O)N(c4ccccc4)C(=O)C32)cc1` (centres undefined) gave a composite z-score of 1.06.

On to `C#CCNS(=O)(=O)N(C)C`, for which the composite z-score worked out at 0.0088.

`C=CC[C@]1(C(=O)N(C)C)N=C(c2ccc(OCCCO)cc2)O[C@H]1c1ccccc1` gave a composite z-score of 0.149.

`C[C@@H]1ON(c2ccccc2)[C@H](c2ccccc2)[C@H]1C(=O)N1C(=O)OC[C@H]1Cc1ccccc1` had a composite z-score of 0.237.

In turn, `COc1ccc([Si](C)(C)[C@H]2[C@H](CC(=O)N3CCC[C@H]3CO)O[C@@]3(C(=O)N(Cc4ccc(N5C(=O)c6cccc7cccc5c67)cc4)c4ccccc43)[C@@H]2C)cc1` came in with a composite z-score of 0.682.

In the case of `COCC1=C([C@H](O)CCc2ccccc2)[C@H](CO)[C@@H]2C(=O)N(C)C(=O)[C@@H]2C1`, the composite z-score is -0.368.

For the compound `O=C(NCc1ccccc1)[C@]1(Cc2ccccc2)N=C(c2ccc(OCCCO)cc2)O[C@@H]1c1ccccc1`, the composite z-score stood at 0.648.

As for `C=C(C(=O)CC[C@H](OC(=O)c1cccnc1)c1ccc(OCCO)cc1)C(C)C`, the composite z-score is -0.052.

Take `O=C(O)[C@@]1(Cc2ccccc2)COC(c2ccc(OCCCO)cc2)=N1`: the composite z-score is -0.723.

As to `CCOC(=O)C1=CC[C@@H](c2cccc(Br)c2)N(S(=O)(=O)c2ccc(C)cc2)[C@H]1c1ccc([N+](=O)[O-])cc1`, the composite z-score came out at 0.743.

The compound `CN(C)C(=O)[C@@]1(CCC(=O)OC(C)(C)C)COC(c2ccc(OCCCO)cc2)=N1` displayed a composite z-score of 0.334.

With `O=C1O[C@H](c2ccccc2)[C@H](c2ccccc2)N2[C@H]1[C@@H](C(=O)N1CCN(c3ncccn3)CC1)[C@]1(C(=O)Nc3ccc(C#CCCO)cc31)[C@H]2c1ccc(OCCO)cc1`, the composite z-score stood at 0.772.

Consider `COC(=O)[C@@]1(Cc2ccccc2)[C@H]2c3cc(C(=O)N4CCCC4)n(CCO)c3C[C@H]2CN1C(=O)c1ccccc1`, for which the composite z-score came to 1.12.

Another test addresses Luciferin 4-monooxygenase (Photinus pyralis) (UniProt P08659). Put plainly: inhibition of purified Photinus pyralis luciferase – biochemical, luminescence, purified enzyme, 2006 set, primary screen (AID 1141).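 Also: cell-free assay with purified firefly luciferase at 100 ng per well in PBS; test concentration not given here.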 Conditions: purified firefly luciferase, SteadyGlo luminescence, 30 min; higher = more signal, called active from +8 up or from −8 down.
`CC(C)NC(=O)[C@@H]1c2ccccc2C(=O)N(Cc2cc(C(F)(F)F)cc(C(F)(F)F)c2)[C@H]1c1ccc(CO)cc1`: the z-score is 0.487 (inactive).

With `O=C(CS)NCCCCCNC(=O)[C@@H]1C[C@@H]2C(=O)N3CCC[C@H]3C(=O)N2[C@@H]1c1ccc(O)cc1`, the z-score is -1.59 (inactive).

On to `CCCCC=C[C@@H](NC(=O)CCc1ccccc1)c1ccccc1`, for which the z-score is 1.08 (inactive).

As for `COCCOC(=O)N1C(=O)[C@@]2(c3cc(C#Cc4ccc(OC)cc4)ccc31)[C@H](C(=O)N1CCc3cc(OC)c(OC)cc3C1)[C@H]1C(=O)O[C@H](c3ccccc3)[C@H](c3ccccc3)N1[C@@H]2c1ccc(OCCO)cc1`, the z-score was -1.23 (inactive).

For the compound `OCc1ccc(-c2cc[n+](Cc3cccc(OC(F)(F)F)c3)cc2)cc1`, the z-score was 0.194 (inactive).

As to `O=C(Nc1cc(Br)ccc1C(=O)NCc1cccc(O)c1)c1ccccc1`, the z-score was -0.0565 (inactive).

`COC(=O)c1ccc(OC)c(/C=C\CC(CCc2ccccc2)OC(C)=O)c1` (centres undefined): the z-score is -0.558 (inactive).

As for `O=C1C[C@@](C(=O)O)(c2ccc([N+](=O)[O-])cc2)[C@@H](c2ccc(CO)cc2)N1CC12CC3CC(CC(C3)C1)C2`, the z-score was -0.162 (inactive).

As to `CO[C@H]1O[C@H](CO)[C@@H](OC(=O)Nc2cccc(F)c2)[C@H](OC(=O)Nc2ccc3c(c2)OCO3)[C@H]1OC(=O)Nc1ccc2c(c1)OCO2`, the z-score was -5.24 (inactive).

Regarding `COc1ccc([Si](C)(C)[C@H]2[C@H](CCO)O[C@@]3(C(=O)N(Cc4cccc(N5CCOC5=O)c4)c4ccccc43)[C@@H]2C)cc1`, the z-score was -0.0833 (inactive).

As for `COC(=O)C(CC#Cc1ccc2c(c1)[C@]1(C(=O)N2)[C@H](c2ccccc2OCCO)N2[C@H](c3ccccc3)[C@H](c3ccccc3)OC(=O)[C@H]2[C@@H]1C(=O)Nc1nc2ccccc2s1)C(=O)OC`, the z-score is -1.21 (inactive).

For `CCOC(=O)C[C@H]1[C@H](OC(=O)Cc2ccc3c(c2)OCO3)[C@@H](NC(=O)c2ccccc2)c2cc(OCCCO)ccc2N1C(=O)c1ccc2ccccc2n1`, the z-score is -1.43 (inactive).

In the case of `Cc1ccc(S[C@]2(C(=O)NCc3ccccc3)CC(=O)N(C3Cc4ccccc4C3)[C@@H]2c2ccc(CO)cc2I)cc1`, the z-score was -1.26 (inactive).

With `CC(C)C(CO)N1C(=O)[C@@H]2[C@H]3C(=O)OCC=C[C@H]3OC23C=CCN(CCN2CCOCC2)C(=O)[C@@H]13` (some centres undefined), the z-score is -0.233 (inactive).

For the compound `C=CCOC(=O)[C@@H]1[C@H]2C(=O)O[C@H](c3ccccc3)[C@H](c3ccccc3)N2[C@H](c2ccc(OCCOC(=O)[C@H]3C[C@H]4C(=O)N[C@@H](Cc5ccccc5)C(=O)N4[C@H]3c3cccc(OCCO)c3)cc2)[C@@]12C(=O)Nc1ccc(I)cc12`, the z-score was -3.65 (inactive).

Consider `CCOC(=O)C[C@H]1[C@H](OC(=O)c2ccccc2-c2ccccc2)[C@@H](NC(=O)c2ccccc2)c2cc(OCCCO)ccc2N1C(=O)Cc1ccc(OC)cc1`, for which the z-score was 0.897 (inactive).

In the case of `NCCCCCCNC(=O)[C@H]1C[C@H]2C(=O)N3CCC[C@H]3C(=O)N2[C@H]1c1ccc(O)cc1`, the z-score was 0.24 (inactive).

As to `COC(=O)[C@@]1(Cc2ccc(F)cc2)[C@H]2c3cc(C(=O)N4CCCC4)n(Cc4ccccc4)c3C[C@H]2CN1C(=O)c1ccccc1`, the z-score is 2.22 (inactive).

In the case of `COC(=O)[C@@]1(Cc2ccccc2)[C@H]2c3cc(C(=O)N(C)C)n(Cc4ccccn4)c3C[C@H]2CN1C(=O)c1ccccc1`, the z-score is 1.56 (inactive).

Turning to `O=C1c2ccccc2[C@](Cc2ccccc2I)(C(=O)NCC(F)(F)F)[C@H](c2ccc(CO)cc2)N1Cc1ccccc1`, the z-score was 0.875 (inactive).

As for `O=C1NC(=O)C2C1C=CC(C(O)c1ccc3c(c1)OCO3)N2Nc1ccc(Cl)cc1Cl` (centres undefined), the z-score was -0.109 (inactive).

On to `COCCOC(=O)N1C(=O)[C@@]2(c3cc(C#CCCO)ccc31)[C@H](c1ccc(OCCO)cc1)N1[C@H](c3ccccc3)[C@H](c3ccccc3)OC(=O)[C@H]1[C@@H]2C(=O)N1CCc2cc(OC)c(OC)cc2C1`, for which the z-score was -0.856 (inactive).

As to `CC(C)c1ccc(NN2C(C(O)c3cccs3)C=CC3C(=O)N(c4ccccc4)C(=O)C32)cc1` (centres undefined), the z-score is -0.893 (inactive).

As to `C#CCNS(=O)(=O)N(C)C`, the z-score is 0.991 (inactive).

Consider `C=CC[C@]1(C(=O)N(C)C)N=C(c2ccc(OCCCO)cc2)O[C@H]1c1ccccc1`, for which the z-score was -1.52 (inactive).

For `C[C@@H]1ON(c2ccccc2)[C@H](c2ccccc2)[C@H]1C(=O)N1C(=O)OC[C@H]1Cc1ccccc1`, the z-score was 0.549 (inactive).

Consider `COc1ccc([Si](C)(C)[C@H]2[C@H](CC(=O)N3CCC[C@H]3CO)O[C@@]3(C(=O)N(Cc4ccc(N5C(=O)c6cccc7cccc5c67)cc4)c4ccccc43)[C@@H]2C)cc1`, for which the z-score was 0.0355 (inactive).

As for `COCC1=C([C@H](O)CCc2ccccc2)[C@H](CO)[C@@H]2C(=O)N(C)C(=O)[C@@H]2C1`, the z-score was -1.08 (inactive).

On to `O=C(NCc1ccccc1)[C@]1(Cc2ccccc2)N=C(c2ccc(OCCCO)cc2)O[C@@H]1c1ccccc1`, for which the z-score is -0.794 (inactive).

Regarding `C=C(C(=O)CC[C@H](OC(=O)c1cccnc1)c1ccc(OCCO)cc1)C(C)C`, the z-score is -2.26 (inactive).

`O=C(O)[C@@]1(Cc2ccccc2)COC(c2ccc(OCCCO)cc2)=N1`: the z-score is -3.65 (inactive).

For `CCOC(=O)C1=CC[C@@H](c2cccc(Br)c2)N(S(=O)(=O)c2ccc(C)cc2)[C@H]1c1ccc([N+](=O)[O-])cc1`, the z-score is 1.96 (inactive).

Take `CN(C)C(=O)[C@@]1(CCC(=O)OC(C)(C)C)COC(c2ccc(OCCCO)cc2)=N1`: the z-score is 0.995 (inactive).

Take `O=C1O[C@H](c2ccccc2)[C@H](c2ccccc2)N2[C@H]1[C@@H](C(=O)N1CCN(c3ncccn3)CC1)[C@]1(C(=O)Nc3ccc(C#CCCO)cc31)[C@H]2c1ccc(OCCO)cc1`: the z-score is -0.713 (inactive).

On to `COC(=O)[C@@]1(Cc2ccccc2)[C@H]2c3cc(C(=O)N4CCCC4)n(CCO)c3C[C@H]2CN1C(=O)c1ccccc1`, for which the z-score is 0.891 (inactive).
